Results filed as inconclusive are left out. Active and inactive are the calls of the source. Calls come from the whole dose curve; as a rule, active = well fitted curve in the direction sought with a large enough effect; inconclusive = small, poorly fitted or top-dose-only effect, or another doubt; inactive = no such curve, though single readings can be large; an effect the other way counts as inactive or inconclusive. Where a SMILES comes first, the peptide text is derived from it. The star is where a group is joined. Cbz = O=C(OCc1ccccc1)*; CH2F = FC*
Key:
[1] = target: Calcium and integrin-binding protein 1 (Homo sapiens) (UniProt Q99828); assay: Primary qHTS for Identification of Calcium Integrin Binding Protein 1 (CIB1) Competitor (AID 1508620);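 note: GST tagged CIB1 binding a fluorescein labelled alphaIIb integrin peptide tracer; top concentration of the series differs between compounds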
Outline: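 CIB1-GST (1 uM final) and compound incubated 15 min at room temperature before adding FITC-alphaIIb peptide tracer (100 nM final). Competition for binding read by fluorescence polarization (ex 480, em 540) after another 15 min at room temperature.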

[2] = Primary qHTS for inhibitors of nuclear receptor binding SET domain protein 2 (NSD2) in an isogenic RCH-ACV NSD2 p.E1099K mutant (9B) (AID 1645876); note: nearly all actives have a fitted effect of over 70% in size
[3] = Primary qHTS for inhibitors of nuclear receptor binding SET domain protein 2 (NSD2) in an RCH-ACV wild type WT cells (2C) (AID 1645877); note: nearly all actives have a fitted effect of over 70% in size
% is set by controls: 0 for no effect and ±100 for the full control effect.

Chain of Calcium and integrin-binding protein 1 (Homo sapiens) (Q99828 whole entry, looked up): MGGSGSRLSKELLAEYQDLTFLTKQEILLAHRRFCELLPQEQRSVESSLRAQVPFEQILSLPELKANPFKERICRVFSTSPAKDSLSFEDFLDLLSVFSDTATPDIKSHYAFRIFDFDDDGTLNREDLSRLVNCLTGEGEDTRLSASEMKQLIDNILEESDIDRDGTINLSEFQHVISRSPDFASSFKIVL

COC(=O)C[C@H]1C(C)(C)[C@H](OC(=O)C(C)C)C2CC3=C4CC(=O)O[C@@H](c5ccoc5)[C@]4(C)CCC3[C@@]1(C)C2=O (some centres undefined)
inactive: Potency [1] | Potency [2] | Potency [3]

COC(=O)C1(O)C(OC(C)=O)CCC2C3(CC(c4ccoc4)OC3=O)C(C)=CCC21C(=O)OC (centres undefined)
inactive: Potency [1] | Potency [2] | Potency [3]

C[C@@H]1O[C@@H](O[C@H]2[C@H](OC(=O)[C@]34CCC(C)(C)C[C@H]3C3=CCC5[C@@]6(C)CC[C@H](O[C@@H]7O[C@H](CO[C@@H]8OC[C@H](O)[C@H](O)[C@H]8O[C@@H]8OC[C@@H](O)[C@H](O)[C@H]8O)[C@@H](O)[C@H](O)[C@H]7O)C(C)(C)C6CC[C@@]5(C)[C@]3(C)C[C@H]4O)O[C@H](CO)[C@@H](O)[C@@H]2O)[C@H](O[C@@H]2O[C@H](CO)[C@@H](O)[C@H](O)[C@H]2O)[C@H](O)[C@H]1O[C@@H]1OC[C@@H](O)[C@H](O[C@@H]2OC[C@@H](O)[C@H](O)[C@H]2O)[C@H]1O (some centres undefined)
inactive: activity change, negative = inhibition [1] 0.603% [at 12.4 µM] | activity change, negative = viability loss [2] 4.39% [at 4.96 µM] | activity change, negative = cell killing [3] 4.37% [at 4.96 µM]

COC(=O)C1=CO[C@@H](O[C@@H]2O[C@H](CO)[C@@H](O)[C@H](O)[C@H]2O)[C@H]2[C@@H]1[C@H](O)C[C@]2(C)O
inactive: Potency [1] | Potency [2] | Potency [3]

CC(C)=CCC[C@](C)(O[C@@H]1O[C@H](CO[C@@H]2OC[C@H](O)[C@H](O)[C@H]2O)[C@@H](O)[C@H](O)[C@H]1O)[C@H]1CC[C@]2(C)[C@@H]1[C@H](O)C[C@@H]1[C@@]3(C)CC[C@H](O[C@@H]4O[C@H](CO)[C@@H](O)[C@H](O)[C@H]4O[C@@H]4O[C@H](CO)[C@@H](O)[C@H](O)[C@H]4O)C(C)(C)[C@@H]3CC[C@]12C
inactive: Potency [1] | Potency [2] | Potency [3]

CC1(C)CCC[C@@]2(C)[C@H]1[C@H](O)C=C(CO)[C@]2(O)CO
inactive: Potency [1] | Potency [2] | Potency [3]

C=C(C(=O)O)[C@@H]1CC[C@H](C)[C@@H]2CC(=O)C(C)=C2C1
inactive: Potency [1] | Potency [2] | Potency [3]

CCc1cc(CC[C@]2(C3CCCC3)CC(O)=C(Cc3nc4nc(C)cc(C)n4n3)C(=O)O2)cc(CC)n1
inactive: Potency [1] | Potency [2] | Potency [3]

CC(C)(O)C1CCC2(C)CCCC(C)(O)C2C1 (centres undefined)
inactive: Potency [1] | Potency [2] | Potency [3]

COc1ccc(/C=C/C(=O)O[C@@H]2[C@@H](OC(C)=O)[C@@H](OC(C)=O)[C@H](O[C@H]3[C@@H]4C=CO[C@@H](O[C@@H]5O[C@H](CO)[C@@H](O)[C@H](O)[C@H]5O)[C@@H]4[C@@]4(CO)O[C@@H]34)O[C@H]2C)cc1
inactive: Potency [1] | Potency [2] | Potency [3]

CC1(C)CC[C@]2(C(=O)O[C@@H]3O[C@H](CO[C@@H]4O[C@H](CO)[C@@H](O)[C@H](O)[C@H]4O)[C@@H](O)[C@H](O[C@@H]4O[C@H](CO)[C@@H](O)[C@H](O)[C@H]4O)[C@H]3O)[C@H](O)C[C@]3(C)C(=CCC4[C@@]5(C)CC[C@H](O[C@@H]6OC[C@@H](O)[C@H](O)[C@H]6O)[C@@](C)(C(=O)O)C5CC[C@]43C)[C@@H]2C1 (some centres undefined)
inactive: Potency [1] | activity change, negative = viability loss [2] -2.24% [at 9.23 µM] | activity change, negative = cell killing [3] -1.62% [at 9.23 µM]

C=C1C[C@]23C[C@H]1CC[C@H]2[C@]1(C)CC[C@H](O)[C@@](C)(C(=O)O)[C@H]1[C@@H]3C(=O)O
inactive: Potency [1] | Potency [2] | Potency [3]

CC(=O)O[C@H]1C[C@@H](O)C(C)(C)C2C[C@@H](OC(C)=O)[C@]3(C)C(CC[C@@]4(C)[C@H](c5ccoc5)OC(=O)[C@H]5O[C@]543)[C@]21C (some centres undefined)
inactive: Potency [1] | Potency [2] | Potency [3]

O=C(/C=C/c1ccc(O)c(O)c1)OC[C@H]1O[C@@H](OC2CCCCC2O)[C@H](O)[C@@H](O)[C@@H]1O (some centres undefined)
inactive: Potency [1] | Potency [2] | Potency [3]

CC1=CCC[C@@H]2[C@](CCc3ccoc3)(C(=O)O)[C@H](C)CC[C@@]12C
inactive: Potency [1] | Potency [2] | Potency [3]

COC(=O)CC[C@H](NC(=O)[C@H](CC(C)C)NC(=O)OCc1ccccc1)C(=O)N[C@@H](Cc1cnc[nH]1)C(=O)N[C@@H](CC(=O)OC)C(=O)CF (Cbz-LE(OMe)HD(OMe)-CH2F)
inactive: Potency [1] | activity change, negative = viability loss [2] -7.97% [at 9.23 µM] | activity change, negative = cell killing [3] -7.81% [at 9.23 µM]

CC(C)C1(O)C=C2C(=O)CC3C(C)(C(=O)O)CCCC3(C)C2CC1 (centres undefined)
inactive: Potency [1] | Potency [2] | Potency [3]

C=C(C(=O)O)C1CC(O)C2(C)CCCC(C)(O)C2C1 (centres undefined)
inactive: Potency [1] | Potency [2] | Potency [3]
